Measurements: ChEMBL document CHEMBL1961873, “Compounds: GSK PKIS; Assays: Nanosyn kinase panel” (2012)

Tests used:
[1] = target: T1, Mitogen-activated protein kinase 12 (Homo sapiens) (UniProt P53778); settings: at 1 µM;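 also: values are averaged p38gamma kinase inhibition readings, compounds tested at 1 µM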
T1 sequence (whole entry): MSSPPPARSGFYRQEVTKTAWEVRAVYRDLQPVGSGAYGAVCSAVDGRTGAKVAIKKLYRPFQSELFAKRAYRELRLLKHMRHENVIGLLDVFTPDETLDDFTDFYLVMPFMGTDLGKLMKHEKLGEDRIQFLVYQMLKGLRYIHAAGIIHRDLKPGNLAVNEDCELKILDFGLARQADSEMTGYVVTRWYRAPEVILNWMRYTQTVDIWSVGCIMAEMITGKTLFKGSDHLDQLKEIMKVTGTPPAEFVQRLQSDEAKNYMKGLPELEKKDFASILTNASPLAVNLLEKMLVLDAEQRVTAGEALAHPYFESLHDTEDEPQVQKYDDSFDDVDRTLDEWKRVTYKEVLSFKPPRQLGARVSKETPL

[2] = target: SRSF protein kinase 1 (Homo sapiens) (UniProt Q96SB4); settings: at 0.1 µM
[3] = target: SRSF protein kinase 1 (Homo sapiens) (UniProt Q96SB4); settings: at 1 µM
[4] = target: Phosphatidylinositol 4,5-bisphosphate 3-kinase catalytic subunit alpha isoform (Homo sapiens) (UniProt P42336); settings: at 0.1 µM
[5] = target: Phosphatidylinositol 4,5-bisphosphate 3-kinase catalytic subunit alpha isoform (Homo sapiens) (UniProt P42336); settings: at 1 µM
[6] = target: T2, Phosphatidylinositol 4,5-bisphosphate 3-kinase catalytic subunit delta isoform (Homo sapiens) (UniProt O00329); settings: at 0.1 µM
T2 sequence (whole entry): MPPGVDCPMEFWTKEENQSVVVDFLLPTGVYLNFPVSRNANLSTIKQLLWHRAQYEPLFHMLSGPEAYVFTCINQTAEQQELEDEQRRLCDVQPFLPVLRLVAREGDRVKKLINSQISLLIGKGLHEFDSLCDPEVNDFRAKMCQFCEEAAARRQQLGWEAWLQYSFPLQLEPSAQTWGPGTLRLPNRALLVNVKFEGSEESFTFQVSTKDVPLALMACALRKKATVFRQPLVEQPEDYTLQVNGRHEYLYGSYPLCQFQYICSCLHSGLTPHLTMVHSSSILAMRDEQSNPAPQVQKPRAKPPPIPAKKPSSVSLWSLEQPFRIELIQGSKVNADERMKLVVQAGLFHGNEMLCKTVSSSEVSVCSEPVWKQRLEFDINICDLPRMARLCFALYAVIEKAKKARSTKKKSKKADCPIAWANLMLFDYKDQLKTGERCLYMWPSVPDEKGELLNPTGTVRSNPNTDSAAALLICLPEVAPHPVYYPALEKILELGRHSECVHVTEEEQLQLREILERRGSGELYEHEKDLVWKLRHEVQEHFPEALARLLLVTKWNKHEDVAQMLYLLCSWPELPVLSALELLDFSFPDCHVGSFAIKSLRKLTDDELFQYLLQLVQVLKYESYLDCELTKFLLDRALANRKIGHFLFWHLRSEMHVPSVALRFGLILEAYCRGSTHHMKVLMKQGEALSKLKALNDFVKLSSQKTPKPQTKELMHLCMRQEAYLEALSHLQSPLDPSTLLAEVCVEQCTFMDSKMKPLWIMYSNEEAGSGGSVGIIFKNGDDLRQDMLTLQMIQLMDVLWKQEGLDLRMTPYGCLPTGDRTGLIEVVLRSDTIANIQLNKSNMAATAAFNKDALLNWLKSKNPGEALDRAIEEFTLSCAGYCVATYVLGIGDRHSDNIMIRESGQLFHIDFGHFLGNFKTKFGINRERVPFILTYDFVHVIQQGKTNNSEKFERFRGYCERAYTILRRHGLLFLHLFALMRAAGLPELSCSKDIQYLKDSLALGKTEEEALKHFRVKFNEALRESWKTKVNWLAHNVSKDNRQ

[7] = target: T2, Phosphatidylinositol 4,5-bisphosphate 3-kinase catalytic subunit delta isoform (Homo sapiens); settings: at 1 µM
[8] = target: Phosphatidylinositol 4-kinase beta (Homo sapiens) (UniProt Q9UBF8); settings: at 0.1 µM
[9] = target: Phosphatidylinositol 4-kinase beta (Homo sapiens) (UniProt Q9UBF8); settings: at 1 µM
[10] = target: Sphingosine kinase 1 (Homo sapiens) (UniProt Q9NYA1); settings: at 0.1 µM
[11] = target: Sphingosine kinase 1 (Homo sapiens) (UniProt Q9NYA1); settings: at 1 µM
[12] = target: T3, Sphingosine kinase 2 (Homo sapiens) (UniProt Q9NRA0); settings: at 0.1 µM
T3 sequence (whole entry): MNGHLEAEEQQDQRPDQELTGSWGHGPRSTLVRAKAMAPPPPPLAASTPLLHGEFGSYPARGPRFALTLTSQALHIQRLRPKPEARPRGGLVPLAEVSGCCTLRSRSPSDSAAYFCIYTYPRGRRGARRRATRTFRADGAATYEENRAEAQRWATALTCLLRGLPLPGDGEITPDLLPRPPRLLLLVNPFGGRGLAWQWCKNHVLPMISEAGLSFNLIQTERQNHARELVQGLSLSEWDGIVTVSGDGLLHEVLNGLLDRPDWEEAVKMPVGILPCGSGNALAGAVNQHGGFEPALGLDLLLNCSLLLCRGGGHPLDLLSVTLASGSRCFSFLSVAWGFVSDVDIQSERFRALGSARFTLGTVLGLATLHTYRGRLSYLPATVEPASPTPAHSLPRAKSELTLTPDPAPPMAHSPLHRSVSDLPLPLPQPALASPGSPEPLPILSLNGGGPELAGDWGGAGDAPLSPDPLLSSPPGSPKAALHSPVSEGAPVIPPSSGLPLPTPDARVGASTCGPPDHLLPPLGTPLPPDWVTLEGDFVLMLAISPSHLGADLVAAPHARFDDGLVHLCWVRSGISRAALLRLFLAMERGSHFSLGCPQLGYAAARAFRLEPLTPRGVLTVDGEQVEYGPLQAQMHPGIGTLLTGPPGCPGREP

[13] = target: T3, Sphingosine kinase 2 (Homo sapiens); settings: at 1 µM
[14] = target: Casein kinase II subunit alpha (Homo sapiens) (UniProt P68400); settings: at 0.1 µM
[15] = target: Casein kinase II subunit alpha (Homo sapiens) (UniProt P68400); settings: at 1 µM
[16] = target: T4, Inhibitor of nuclear factor kappa-B kinase subunit alpha (Homo sapiens) (UniProt O15111); settings: at 0.1 µM
T4 sequence (whole entry): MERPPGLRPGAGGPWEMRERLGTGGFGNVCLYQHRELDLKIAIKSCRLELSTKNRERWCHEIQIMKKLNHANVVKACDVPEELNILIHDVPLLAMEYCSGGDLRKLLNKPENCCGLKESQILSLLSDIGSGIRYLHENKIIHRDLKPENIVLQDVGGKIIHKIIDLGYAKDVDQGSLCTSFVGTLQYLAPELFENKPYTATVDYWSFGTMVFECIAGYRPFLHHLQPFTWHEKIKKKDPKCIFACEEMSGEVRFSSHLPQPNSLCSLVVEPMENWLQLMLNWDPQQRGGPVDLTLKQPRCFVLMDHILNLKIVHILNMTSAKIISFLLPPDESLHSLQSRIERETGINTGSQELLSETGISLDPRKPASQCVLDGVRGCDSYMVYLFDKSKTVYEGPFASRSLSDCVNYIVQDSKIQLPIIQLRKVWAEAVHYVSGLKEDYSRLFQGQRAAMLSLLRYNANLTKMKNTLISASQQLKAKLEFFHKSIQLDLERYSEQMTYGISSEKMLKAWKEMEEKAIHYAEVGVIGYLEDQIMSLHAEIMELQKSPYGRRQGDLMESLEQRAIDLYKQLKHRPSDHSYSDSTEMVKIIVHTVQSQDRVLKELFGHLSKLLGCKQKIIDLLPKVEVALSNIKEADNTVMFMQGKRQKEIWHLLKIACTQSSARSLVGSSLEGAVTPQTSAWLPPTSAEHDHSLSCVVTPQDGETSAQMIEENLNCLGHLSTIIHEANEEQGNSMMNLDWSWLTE

[17] = target: T4, Inhibitor of nuclear factor kappa-B kinase subunit alpha (Homo sapiens); settings: at 1 µM
[18] = target: T5, Inhibitor of nuclear factor kappa-B kinase subunit beta (Homo sapiens) (UniProt O14920); settings: at 0.1 µM
T5 sequence (whole entry): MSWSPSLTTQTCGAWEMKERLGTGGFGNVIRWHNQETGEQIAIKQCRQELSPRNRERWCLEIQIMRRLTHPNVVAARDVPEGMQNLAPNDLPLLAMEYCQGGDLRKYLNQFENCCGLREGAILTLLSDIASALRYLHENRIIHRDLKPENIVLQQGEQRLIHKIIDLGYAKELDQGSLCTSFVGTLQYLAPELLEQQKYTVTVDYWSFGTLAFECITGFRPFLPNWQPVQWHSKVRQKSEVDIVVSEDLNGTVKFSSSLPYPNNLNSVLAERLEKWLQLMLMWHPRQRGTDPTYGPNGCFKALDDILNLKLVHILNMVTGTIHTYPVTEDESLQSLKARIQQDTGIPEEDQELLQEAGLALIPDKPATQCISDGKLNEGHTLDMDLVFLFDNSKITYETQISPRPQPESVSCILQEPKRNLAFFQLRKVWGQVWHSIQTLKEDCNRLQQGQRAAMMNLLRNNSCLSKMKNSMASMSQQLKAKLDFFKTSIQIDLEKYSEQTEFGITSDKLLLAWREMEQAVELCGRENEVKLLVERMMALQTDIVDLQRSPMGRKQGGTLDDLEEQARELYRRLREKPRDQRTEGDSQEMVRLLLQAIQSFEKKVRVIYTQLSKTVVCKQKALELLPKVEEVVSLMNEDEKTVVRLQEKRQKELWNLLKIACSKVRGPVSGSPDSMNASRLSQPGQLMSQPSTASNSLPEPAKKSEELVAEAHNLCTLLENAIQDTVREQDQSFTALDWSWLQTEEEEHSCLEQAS

[19] = target: T5, Inhibitor of nuclear factor kappa-B kinase subunit beta (Homo sapiens); settings: at 1 µM
[20] = target: T6, Inhibitor of nuclear factor kappa-B kinase subunit epsilon (Homo sapiens) (UniProt Q14164); settings: at 0.1 µM;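 also: mean inhibition of IKKε reported, from the GSK PKIS dataset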
T6 sequence (whole entry): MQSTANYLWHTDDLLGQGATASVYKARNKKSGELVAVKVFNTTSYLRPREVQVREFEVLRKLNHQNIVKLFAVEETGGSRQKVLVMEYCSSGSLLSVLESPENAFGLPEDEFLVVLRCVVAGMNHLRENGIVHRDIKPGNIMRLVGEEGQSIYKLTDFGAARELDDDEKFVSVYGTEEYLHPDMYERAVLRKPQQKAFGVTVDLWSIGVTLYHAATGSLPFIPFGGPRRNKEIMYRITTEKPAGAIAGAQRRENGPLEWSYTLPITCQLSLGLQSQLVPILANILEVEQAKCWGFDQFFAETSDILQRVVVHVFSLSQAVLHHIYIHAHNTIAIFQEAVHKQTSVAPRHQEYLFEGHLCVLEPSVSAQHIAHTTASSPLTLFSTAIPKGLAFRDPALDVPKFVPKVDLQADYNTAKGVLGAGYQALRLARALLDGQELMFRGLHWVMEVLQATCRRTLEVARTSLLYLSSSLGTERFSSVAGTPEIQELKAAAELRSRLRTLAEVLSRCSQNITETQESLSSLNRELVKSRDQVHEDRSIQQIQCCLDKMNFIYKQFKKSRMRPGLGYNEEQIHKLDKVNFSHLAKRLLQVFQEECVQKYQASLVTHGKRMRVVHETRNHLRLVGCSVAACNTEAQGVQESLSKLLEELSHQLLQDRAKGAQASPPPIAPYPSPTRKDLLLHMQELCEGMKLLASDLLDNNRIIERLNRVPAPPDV

Sphingosine kinase 1 (Homo sapiens), sequence (Q9NYA1 whole entry): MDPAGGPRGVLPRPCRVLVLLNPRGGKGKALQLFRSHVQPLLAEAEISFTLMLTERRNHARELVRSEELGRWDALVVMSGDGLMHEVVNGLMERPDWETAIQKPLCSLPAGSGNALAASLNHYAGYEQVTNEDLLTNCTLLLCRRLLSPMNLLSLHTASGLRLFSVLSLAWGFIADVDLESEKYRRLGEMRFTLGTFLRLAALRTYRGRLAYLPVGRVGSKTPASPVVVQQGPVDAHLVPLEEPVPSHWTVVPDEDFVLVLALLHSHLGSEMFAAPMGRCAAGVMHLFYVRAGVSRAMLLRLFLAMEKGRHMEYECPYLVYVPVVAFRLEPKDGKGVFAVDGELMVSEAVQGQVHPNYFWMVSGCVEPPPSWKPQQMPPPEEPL
Phosphatidylinositol 4,5-bisphosphate 3-kinase catalytic subunit alpha isoform (Homo sapiens), sequence (P42336 whole entry, canonical isoform): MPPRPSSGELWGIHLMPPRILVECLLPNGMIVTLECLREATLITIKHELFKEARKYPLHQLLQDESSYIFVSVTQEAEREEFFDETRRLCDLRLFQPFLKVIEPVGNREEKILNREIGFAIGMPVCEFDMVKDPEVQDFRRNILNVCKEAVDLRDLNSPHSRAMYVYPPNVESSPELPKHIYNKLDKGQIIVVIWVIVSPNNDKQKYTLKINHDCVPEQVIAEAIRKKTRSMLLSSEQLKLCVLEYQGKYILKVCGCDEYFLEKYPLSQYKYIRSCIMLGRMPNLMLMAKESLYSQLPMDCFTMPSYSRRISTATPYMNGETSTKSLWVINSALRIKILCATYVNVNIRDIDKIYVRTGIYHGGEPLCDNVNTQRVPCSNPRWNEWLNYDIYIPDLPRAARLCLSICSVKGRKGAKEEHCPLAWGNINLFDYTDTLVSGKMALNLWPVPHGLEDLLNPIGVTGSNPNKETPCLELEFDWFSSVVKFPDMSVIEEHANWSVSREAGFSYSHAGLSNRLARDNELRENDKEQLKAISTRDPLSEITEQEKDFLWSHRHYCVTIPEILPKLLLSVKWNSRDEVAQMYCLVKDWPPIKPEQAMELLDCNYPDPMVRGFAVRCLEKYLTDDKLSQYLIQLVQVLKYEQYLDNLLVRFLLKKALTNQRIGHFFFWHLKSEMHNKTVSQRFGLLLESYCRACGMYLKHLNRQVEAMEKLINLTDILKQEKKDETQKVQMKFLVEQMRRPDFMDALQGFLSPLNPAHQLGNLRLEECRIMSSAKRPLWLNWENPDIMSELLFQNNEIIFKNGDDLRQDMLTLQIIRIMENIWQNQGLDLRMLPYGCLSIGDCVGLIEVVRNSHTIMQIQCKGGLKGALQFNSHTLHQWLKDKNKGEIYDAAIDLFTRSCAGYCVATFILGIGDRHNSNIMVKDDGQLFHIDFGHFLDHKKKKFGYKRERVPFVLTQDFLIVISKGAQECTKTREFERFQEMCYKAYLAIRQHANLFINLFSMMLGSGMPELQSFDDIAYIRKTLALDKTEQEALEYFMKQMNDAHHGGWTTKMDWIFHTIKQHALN
Casein kinase II subunit alpha (Homo sapiens), sequence (P68400 whole entry, looked up): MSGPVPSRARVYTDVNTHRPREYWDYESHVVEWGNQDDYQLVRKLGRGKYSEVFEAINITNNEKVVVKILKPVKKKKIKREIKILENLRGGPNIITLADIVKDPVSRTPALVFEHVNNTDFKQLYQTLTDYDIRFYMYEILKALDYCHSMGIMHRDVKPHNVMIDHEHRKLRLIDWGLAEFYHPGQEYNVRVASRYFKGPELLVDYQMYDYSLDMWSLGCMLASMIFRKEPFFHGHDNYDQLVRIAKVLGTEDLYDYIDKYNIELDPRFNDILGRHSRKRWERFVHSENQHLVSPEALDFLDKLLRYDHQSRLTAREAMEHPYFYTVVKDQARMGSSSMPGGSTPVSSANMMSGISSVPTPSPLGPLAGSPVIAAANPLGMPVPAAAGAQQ
SRSF protein kinase 1 (Homo sapiens), sequence (Q96SB4 whole entry, canonical isoform): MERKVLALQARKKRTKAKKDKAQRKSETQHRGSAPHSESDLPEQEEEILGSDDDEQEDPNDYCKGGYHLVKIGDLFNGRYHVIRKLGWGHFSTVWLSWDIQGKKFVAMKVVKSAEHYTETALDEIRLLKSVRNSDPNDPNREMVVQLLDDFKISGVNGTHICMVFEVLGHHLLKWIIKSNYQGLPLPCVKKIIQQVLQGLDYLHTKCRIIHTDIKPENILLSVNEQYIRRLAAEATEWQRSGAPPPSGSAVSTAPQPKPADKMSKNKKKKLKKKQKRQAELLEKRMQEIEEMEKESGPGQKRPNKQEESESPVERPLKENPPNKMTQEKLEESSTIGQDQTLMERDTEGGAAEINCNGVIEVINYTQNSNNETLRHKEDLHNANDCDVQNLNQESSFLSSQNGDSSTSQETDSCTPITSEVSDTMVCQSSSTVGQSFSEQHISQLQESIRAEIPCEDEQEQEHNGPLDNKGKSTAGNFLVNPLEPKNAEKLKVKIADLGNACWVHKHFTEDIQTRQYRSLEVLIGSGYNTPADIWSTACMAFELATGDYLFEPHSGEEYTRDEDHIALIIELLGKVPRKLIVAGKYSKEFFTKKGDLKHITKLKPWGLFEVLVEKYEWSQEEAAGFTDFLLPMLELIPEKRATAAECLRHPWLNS
Phosphatidylinositol 4-kinase beta (Homo sapiens), sequence (Q9UBF8 2-816 limits assumed): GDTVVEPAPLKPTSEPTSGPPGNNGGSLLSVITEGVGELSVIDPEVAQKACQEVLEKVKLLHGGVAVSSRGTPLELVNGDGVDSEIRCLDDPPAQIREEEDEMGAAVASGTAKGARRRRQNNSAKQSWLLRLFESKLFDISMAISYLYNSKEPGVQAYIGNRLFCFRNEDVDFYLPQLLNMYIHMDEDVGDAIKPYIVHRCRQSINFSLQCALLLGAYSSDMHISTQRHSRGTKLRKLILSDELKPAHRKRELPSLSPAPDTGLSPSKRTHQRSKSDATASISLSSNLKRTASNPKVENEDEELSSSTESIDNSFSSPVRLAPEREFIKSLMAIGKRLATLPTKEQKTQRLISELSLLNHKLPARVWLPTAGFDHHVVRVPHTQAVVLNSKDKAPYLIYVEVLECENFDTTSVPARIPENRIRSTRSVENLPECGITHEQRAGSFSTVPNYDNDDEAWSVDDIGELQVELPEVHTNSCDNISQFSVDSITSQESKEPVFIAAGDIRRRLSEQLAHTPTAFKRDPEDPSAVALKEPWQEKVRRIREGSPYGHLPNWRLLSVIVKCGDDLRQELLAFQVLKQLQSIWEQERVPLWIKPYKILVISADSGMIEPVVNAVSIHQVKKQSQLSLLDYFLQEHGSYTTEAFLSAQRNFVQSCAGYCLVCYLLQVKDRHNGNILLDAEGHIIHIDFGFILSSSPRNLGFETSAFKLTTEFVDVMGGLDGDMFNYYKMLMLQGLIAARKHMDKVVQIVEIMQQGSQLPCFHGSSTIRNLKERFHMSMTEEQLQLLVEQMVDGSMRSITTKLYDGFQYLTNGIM

| Compound | inhibition [1] | inhibition [2] | inhibition [3] | inhibition [4] | inhibition [5] | inhibition [6] | inhibition [7] | inhibition [8] | inhibition [9] | inhibition [10] | inhibition [11] | inhibition [12] | inhibition [13] | inhibition [14] | inhibition [15] | inhibition [16] | inhibition [17] | inhibition [18] | inhibition [19] | inhibition [20] |
| --- | --- | --- | --- | --- | --- | --- | --- | --- | --- | --- | --- | --- | --- | --- | --- | --- | --- | --- | --- | --- |
| NS(=O)(=O)c1ccc(Nc2ncc(-c3ccccc3)o2)cc1 | 1.81% | -0.91% | 0.75% | 3.75% | 2.69% | 0.62% | 3.33% | -3.61% | 4.39% | 0.6% | 0% | -1.43% | -1.09% | 3.56% | 10.3% | 6.23% | 15.3% | 3.35% | 11.7% | 4.43% |
| COc1cc(Nc2nccc(Nc3ccc4c(C)n[nH]c4c3)n2)cc(OC)c1OC | 1.69% | -2.15% | -3.51% | 1.57% | 3.03% | 2.45% | 21.3% | 3.96% | 4.89% | -0.37% | 1.98% | -1.28% | 0.88% | 0.37% | 0.29% | 2.2% | -0.92% | 3.27% | 17% | 0.88% |
| Fc1cccc(COc2ccc(Nc3ncnc4sc(-c5ccco5)cc34)cc2Cl)c1 | 4.18% | -1.79% | -2.01% | 6.18% | 17.2% | 2.28% | 12.4% | -1.28% | 0.68% | 0% | -6.23% | -2.56% | -0.56% | 8.17% | 3.13% | 8.13% | 10.1% | 5.86% | 6.49% | 6.22% |
| CS(=O)(=O)CCNCc1coc(-c2ccc3ncnc(Nc4ccc(OCc5ccccc5)cc4)c3c2)c1 | 3.41% | -2.53% | -3.45% | 2.17% | 3.25% | 0.39% | 0.49% | -2.05% | -3.75% | 4.73% | -1.49% | 0% | -0.98% | 1.05% | 6.53% | 4.1% | 2.85% | 3.35% | 5.11% | 4.2% |
| COc1ccc(-c2oc3ncnc(N)c3c2-c2ccc(NC(=O)Nc3cc(C(F)(F)F)ccc3F)cc2)cc1 | 17.6% | 1.18% | 34.5% | 2.34% | 20.6% | 2.28% | 22.4% | 6.88% | 5.84% | 0.16% | -0.9% | 0.08% | 0.05% | 6.63% | 16.7% | 1.18% | 2.5% | 7.03% | 5.27% | 8.13% |
